# Screening results deposited in PubChem BioAssay by National Center for Advancing Translational Sciences (NCATS).
# AmpC no deterg: qHTS Inhibitors of AmpC Beta-Lactamase (assay without detergent) | P00811 | AmpC nitrocefin hydrolysis, absorbance 480 nm, 0.0001% Triton | Potency, µM (doses to about 57.1 µM), for inactives: at the highest dose activity change, negative = inhibition, hits mostly inhibitors | hit rate 0.52% among 330,000 | AID 485341, 2010;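 also: plate controls were no compound for no effect and no enzyme for full effect; nearly all actives have a fitted effect of over 20% in size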
# Target sequence (P00811 whole entry, looked up): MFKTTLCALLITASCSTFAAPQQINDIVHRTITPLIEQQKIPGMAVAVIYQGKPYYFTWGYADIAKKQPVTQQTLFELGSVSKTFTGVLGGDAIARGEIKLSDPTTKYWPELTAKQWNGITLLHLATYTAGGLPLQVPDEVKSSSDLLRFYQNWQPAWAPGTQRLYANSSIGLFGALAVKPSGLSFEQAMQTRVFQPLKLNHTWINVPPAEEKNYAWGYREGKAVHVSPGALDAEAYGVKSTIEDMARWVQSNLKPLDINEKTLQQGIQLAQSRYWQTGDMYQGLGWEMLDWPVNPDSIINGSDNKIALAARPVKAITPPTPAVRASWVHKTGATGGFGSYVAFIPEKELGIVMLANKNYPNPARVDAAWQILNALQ
#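 AmpC (5.3 nM in the dispensed reagent) in 20 mM phosphate pH 7.0 with 0.01% (detergent screen) or 0.0001% Triton X-100 was preincubated with compounds for 15 min at room temperature. Nitrocefin was then added from an 800 uM solution, and hydrolysis was followed at 480 nm.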
# AmpC detergent: qHTS Inhibitors of AmpC Beta-Lactamase (assay with detergent); AmpC hydrolysis of nitrocefin, absorbance 480 nm, 0.01% Triton; P00811; hit rate 0.041% among 370,000; Potency, µM (top dose mostly 114 µM), without a hit: at the top dose activity change, negative = inhibition, usual class: inhibitors;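 also: 0% = no-compound wells and -100% = no-enzyme wells; nearly all actives have a fitted effect of over 25% in size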
#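 AmpC (5.3 nM in the dispensed reagent) in 20 mM phosphate pH 7.0 with 0.01% (detergent screen) or 0.0001% Triton X-100 was preincubated with compounds for 15 min at room temperature. Nitrocefin was then added from an 800 uM solution, and hydrolysis was followed at 480 nm.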
# Lassa entry inh: qHTS for Inhibitors of binding or entry into cells for Lassa Virus | Lassa virus pseudotype entry inhibition, cell reporter | Potency, µM (highest dose often 37.9 µM), inactives show at the highest dose activity change, negative = inhibition, hits mostly inhibitors | hit rate 1.2% among 300,000 | AID 540256, 2011; calls by dose curve; tested in HEK293 cells; also: nearly all actives have a fitted effect of over 50% in size
# Marburg entry inh: qHTS for inhibitors of binding or entry into cells for Marburg Virus | Potency, µM (top dose mostly 37.8 µM), for inactives: at the highest dose activity change, negative = inhibition, usual class: inhibitors | hit rate 1.8% among 300,000 | Marburg virus pseudotyped entry inhibition, cell reporter; calls by dose curve; tested in HEK293 cells
# AMA1-RON2 inh: qHTS for Inhibitors of AMA1-RON; Towards Development of Antimalarial Drug Lead: Primary Screen. Plasmodium falciparum AMA1 (3D7) - RON2 peptide interaction. AlphaScreen AMA1-biotinylated RON2 peptide binding. Potency, µM (doses to about 58.2 µM), for the others: at the highest dose activity change, negative = inhibition, usual class: inhibitors. hit rate 0.2% among 360,000;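 also: 0% = vehicle wells and -100% = peptide control; nearly all actives have a fitted effect of over 45% in size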
#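 AMA1 (3D7) with his tag at 25 nM final met compounds first, then biotinylated RON2 peptide at 25 nM; detection used donor plus acceptor beads, 10 µg/mL apiece, read by AlphaScreen after 30 min at room temperature.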
# * marks the source's active call; other numbers are inactive results; ? = inconclusive; . = no result given; [ ] = remark or other dose. This is a sample that favours compounds with a hit; in the whole collection about 2.3% have one here. Unless noted, calls follow the shape of the dose curve; as a rule, active = well fitted curve in the direction sought with a large enough effect; inconclusive = small, poorly fitted or top-dose-only effect, or another doubt; inactive = no such curve, though single readings can be large; an effect the other way counts as inactive or inconclusive. Unless noted, % is scaled to controls: 0 for no effect and ±100 for the full control effect; potency is read from the fitted curve at half-maximal effect.
SMILES,AmpC no deterg,AmpC detergent,Lassa entry inh,Marburg entry inh,AMA1-RON2 inh
NC(=O)c1c(NC(=O)c2ccc(F)cc2)sc2c1CCC2,-33%,-13%,-8%[46.1 µM],?,-2%
CCOc1ccc(-c2nnc(SCC(=O)c3ccc(F)cc3)n2-c2ccccc2)cc1,.,1%,-12%[46.1 µM],-11%[46.1 µM],.
CCn1c(C(=O)N2CCCC(C(=O)NCCCOC)C2)cc2sccc21 (configuration not stated),.,2%,.,11%[46.1 µM],.
CCOC(=O)c1c(C)[nH]c(C(=O)CSc2ccccc2)c1C,-22%,?,18µM*,?,-3%
CSCCNCc1c(C(=O)N2CCOCC2)nc2c(C)cccn12,0%,2%,11%,4%[46.1 µM],9%
CC1=C(C(=O)Nc2ccccc2)C(c2cccnc2)n2nc(SCc3ccccc3F)nc2N1 (configuration not stated),.,1%,-4%[46.1 µM],?,.
COc1cc(C(=O)NCC(c2ccco2)N2CCCC2)ccc1OCc1ccc(Cl)cc1Cl (configuration not stated),.,.,.,.,-19%
CC(=O)c1ccc(NC(=O)Cn2c(=O)c3cccn3c3ccccc32)cc1,.,0%,1.8µM*,.,.
Cc1ccc(OCCCCCCN2CCNCC2)c(Br)c1,.,.,?,13µM*,?
COC(=O)C1=C(C)N(Cc2ccco2)C(=O)NC1c1ccc(Br)cc1 (configuration not stated),.,.,3%[14.3 µM],?,.
Cc1ccc(S(=O)(=O)N(C)C)cc1NC(=O)Nc1ccccc1,-55%,1%,3%[46.1 µM],-4%[46.1 µM],-9%
O=C(Nc1ccc(Cl)cc1Cl)c1cc(S(=O)(=O)N2CCC3(CC2)OCCO3)ccc1F,.,2%,?,.,.
CC12CCC(O)CC1CCC1C2CCC2(C)C(C3=CC(=O)OC3)C(O)CC12O (configuration not stated),.,.,3.2µM*,0.63µM*,-7%
Oc1ccc(Nc2ccc3ccccc3c2)cc1,.,.,-29%,-8%,14µM*
CC1CCCCC1S(=O)C1=C(C(=O)O)CCCC1 (configuration not stated),.,.,.,7%[46.1 µM],.
O=C(Nc1ccc(Br)cc1)c1cccc(C(=O)Nc2ccc(Br)cc2)c1,.,1%,11%[46.1 µM],.,.
CCOc1ccc(C(=O)Nc2ccc(N3CCN(C)CC3)cc2)cc1Br,-12%,?,6%,11µM*,-3%
Cc1ccc(-n2nc(C)c(NC(=O)CCl)c2C)cc1C,-5%,?,11µM*,?,10%
Cc1ccccc1OCc1nc2ccccc2c(=O)n1/N=C/c1c[nH]c2ccccc12,-48%,?,?,-6%,-23%
Cc1cc2ccccc2n1-c1ccc(C(=O)N2CCC(C(=O)NCc3ccc(Cl)cc3)CC2)s1,.,7%,-28%[46.1 µM],.,.
CC1CN(CC(=O)Nc2cccc(C(=O)Nc3cccc(C(F)(F)F)c3)c2)CC(C)O1 (configuration not stated),118%,-1%,?,?,-7%
C=C(C)C(O)C=Cc1ccccc1OC (configuration not stated),.,.,.,6%[14.2 µM],.
CCN(c1ccccc1)S(=O)(=O)c1ccc(NCC2COc3ccccc3O2)nc1 (configuration not stated),-31%,15%,16µM*,?,30%
Cc1cc(C)n(C(C[N+](=O)[O-])c2ccc(Cl)cc2)n1 (configuration not stated),18µM*,2%,-2%,-20%,-2%
CCCNC(=O)NCCC12CC3CC(CC(C3)C1)C2,-22%,-3%,2.5µM*,0%[46.1 µM],-3%
SMILES,AmpC no deterg,AmpC detergent,Lassa entry inh,Marburg entry inh,AMA1-RON2 inh
Oc1ccccc1/C=N/Nc1nccnc1Cl,-23%,-1%,13µM*,?,-5%
CC#CCN1c2ccccc2[C@]23CCC(=O)N(CCCOC(C)C)C2=NC(C(=O)OC)=C(C(=O)OC)[C@H]13,.,.,.,-12%[14.2 µM],.
CC(C)=CCCC(C)=CCON=C1C[C@@H](O)[C@@H](O)[C@@H]2[C@H]3C(=O)N(Cc4ccc5c(c4)OCO5)C(=O)[C@@H]3CC[C@@H]12,.,.,-1%[14.3 µM],-44%[14.2 µM],.
Cc1cc(C(=O)NCCC2=CCCCC2)c(C)o1,-29%,?,?,15µM*,15%
O=C(CSc1nc2ccccc2n1CCc1ccccc1)N1CCOCC1,81%,-18%,-2%,-5%,-15%
COc1ccc2c(c1)CCC1C2CC[C@@]2(C)C1CC[C@@H]2NCCCCCCN1C(=O)CCC1=O (some centres not stated),.,.,13µM*,?,.
Cc1ccn2c(=O)nc(SCC(=O)NCCc3ccccc3)nc2c1,32µM*,?,7%,6%,0%
Oc1ccc([C@@H]2CNCc3sccc32)cc1O,.,.,.,12%,.
O=[N+]([O-])c1cccc(N=Nc2ccc(O)cc2O)c1,.,.,?,2.8µM*,-6%
CCOC(=O)N/N=C/c1cn(CCCOc2ccc(C)cc2)c2ccccc12,-2%,4%,?,7.1µM*,7%
COc1ccc(C(=O)Nc2ccc3nc(SCC(=O)N(C)c4ccccc4)sc3c2)cc1,.,15%,?,?,.
CCCC[C@H]1CN2[C@H](c3ccc(Br)cc3)[C@H](C)CC[C@H]2C(=O)O1,.,.,.,2%[14.2 µM],.
O=C(Nc1sc2c(c1C(=O)O)CCCC2)c1cccs1,-30%,?,?,9.2µM*,16%
OCCCNc1c2ccccc2nc2ccccc12,-45%,3%,?,7.1µM*,0%
CCOc1cc(NCc2ccccc2)c2ncn(C(C)C)c2c1,92%,.,.,.,25µM*
O=C(/C=C/c1ccc2c(c1)OCO2)Nc1nc(-c2ccc(F)cc2F)cs1,?,-10%,18%,3%,.
CCOc1ccccc1C(=O)NCc1ccc2c(c1)CCN2C(C)=O,.,7%,1%[46.1 µM],.,.
O=C1N=C2C=CC=CC2N1C1CCN(CCCC(c2ccc(F)cc2)c2ccc(F)cc2)CC1 (configuration not stated),.,.,.,-22%,.
Cc1cc(C(=O)N/N=C/c2cc(Br)cc([N+](=O)[O-])c2O)c2ccccc2n1,-52%,-11%,0%,3%,35µM*
CC(=O)Nc1ccc(NC2=C/C(=N/S(=O)(=O)c3cccs3)c3ccccc3C2=O)cc1,-24%,-13%,?,5µM*,-26%
CC1=C(CC/C(C)=N/NC(N)=S)C(C)(C)CCC1,-23%,-4%,?,21µM*,44%
CN(C)c1ccc2c(c1[N+](=O)[O-])Cc1ccccc1-2,.,.,9%,?,10µM*
